Values without a mark were called inactive.
Assays:
Assay in all cases: log2 ratio of Biotin-Ahx-Ub-VS probe labelling (compound/DMSO); higher = less target engagement, active = hit call of the paper (q ≤ 0.05, log2 ratio ≤ -1)
Conditions in all cases: treatment time: 3 h
[1] = compound: CCC1N(CCc2sccc12)C(=O)CCl
Outline: (§1)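 Compound at 50 or 200 µM, or DMSO, was applied for 3 h in triplicate to HEK293T lysate (495 µg per sample, Tris/CHAPS/IGEPAL buffer with protease inhibitors), after which Biotin-Ahx-Ub-VS was added at 0.5 µM final for 1 h. The labelled DUBs were pulled down with NeutrAvidin, digested with LysC and trypsin, and run by diaPASEF LC-MS/MS. Ratios are averaged base-two logs of compound over DMSO from median-normalised label-free quantities by unpaired t-test, counting only proteins with at least 2 unique peptides.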

[2] = compound: CN1c2ccccc2C(CS1(=O)=O)NC(=O)CCl
Outline: as §1

[3] = compound: Cl.ClCC(=O)N1CCc2ncncc2C1
Outline: as §1

[4] = compound: Cl.Cn1ncc2C(CCCc12)NC(=O)CCl
Outline: as §1

[5] = compound: ClCC(=O)NC1CCOc2ccccc12
Outline: as §1

[6] = compound: ClCC(=O)NC1CCCc2ccccc12
Outline: (§2)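 Spectronaut label-free, global-median-normalised protein quantities underlie these values, which are average ratios of compound to vehicle from an unpaired t-test. They are reported as log2 and include only proteins identified by two or more unique peptides. Samples of HEK293T lysate (495 µg) were treated in triplicate with a compound concentration series or vehicle for 3 h, then labelled with Biotin-Ahx-Ub-VS at 0.5 µM final for 1 h before NeutrAvidin enrichment, LysC and trypsin digestion, and diaPASEF LC-MS/MS.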

[7] = compound: ClCC(=O)N[C@@H]1CCCc2ccccc12
Outline: as §2

[8] = compound: ClCC(=O)N[C@H]1CCCc2ccccc12
Outline: as §2

[9] = compound: CCC1N(CCc2cc(OC)c(Cl)cc12)C(=O)CCl
Outline: as §1

[10] = compound: CCCC1N(CCc2cc(OC)c(OC)cc12)C(=O)CCl
Outline: as §1

BAP1 (UniProt Q92560)
Sequence of UniProt Q92560 (Q92560 whole entry): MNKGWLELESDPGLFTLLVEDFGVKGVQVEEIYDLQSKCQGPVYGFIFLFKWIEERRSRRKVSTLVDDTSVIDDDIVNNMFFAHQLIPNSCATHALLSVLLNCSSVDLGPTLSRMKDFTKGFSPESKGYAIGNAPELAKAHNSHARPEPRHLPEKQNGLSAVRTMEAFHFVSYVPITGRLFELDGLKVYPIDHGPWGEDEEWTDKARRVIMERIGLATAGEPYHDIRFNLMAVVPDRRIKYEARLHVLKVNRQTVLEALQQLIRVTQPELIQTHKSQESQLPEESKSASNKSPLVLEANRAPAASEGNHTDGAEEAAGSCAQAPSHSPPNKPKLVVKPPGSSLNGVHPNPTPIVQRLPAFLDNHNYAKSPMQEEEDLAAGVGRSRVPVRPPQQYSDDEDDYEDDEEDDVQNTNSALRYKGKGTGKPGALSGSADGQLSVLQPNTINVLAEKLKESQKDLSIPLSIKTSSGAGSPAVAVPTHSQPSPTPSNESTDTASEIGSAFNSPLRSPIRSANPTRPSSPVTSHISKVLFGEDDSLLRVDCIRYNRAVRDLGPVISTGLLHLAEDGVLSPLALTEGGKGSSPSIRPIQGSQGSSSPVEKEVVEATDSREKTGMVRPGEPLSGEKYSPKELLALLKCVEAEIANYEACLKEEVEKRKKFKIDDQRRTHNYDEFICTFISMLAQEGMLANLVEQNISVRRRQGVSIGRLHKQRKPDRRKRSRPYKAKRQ
log2 ratio of Biotin-Ahx-Ub-VS probe labelling ([1]; compound concentration: 50uM): -0.142
log2 ratio of Biotin-Ahx-Ub-VS probe labelling ([1]; compound concentration: 200uM): -0.347
log2 ratio of Biotin-Ahx-Ub-VS probe labelling ([2]; compound concentration: 50uM): -0.805
log2 ratio of Biotin-Ahx-Ub-VS probe labelling ([2]; compound concentration: 200uM): -2.09 (active)
log2 ratio of Biotin-Ahx-Ub-VS probe labelling ([3]; compound concentration: 50uM): -0.468
log2 ratio of Biotin-Ahx-Ub-VS probe labelling ([3]; compound concentration: 200uM): -1.04 (active)
log2 ratio of Biotin-Ahx-Ub-VS probe labelling ([4]; compound concentration: 50uM): -0.38
log2 ratio of Biotin-Ahx-Ub-VS probe labelling ([4]; compound concentration: 200uM): -1.03 (active)
log2 ratio of Biotin-Ahx-Ub-VS probe labelling ([5]; compound concentration: 50uM): -0.598
log2 ratio of Biotin-Ahx-Ub-VS probe labelling ([5]; compound concentration: 200uM): -2.15 (active)
log2 ratio of Biotin-Ahx-Ub-VS probe labelling ([6]; compound concentration: 0.78uM): -0.121
log2 ratio of Biotin-Ahx-Ub-VS probe labelling ([6]; compound concentration: 1.56uM): 0.0581
log2 ratio of Biotin-Ahx-Ub-VS probe labelling ([6]; compound concentration: 3.13uM): -0.0976
log2 ratio of Biotin-Ahx-Ub-VS probe labelling ([6]; compound concentration: 6.25uM): -0.0118
log2 ratio of Biotin-Ahx-Ub-VS probe labelling ([6]; compound concentration: 12.5uM): -0.122
log2 ratio of Biotin-Ahx-Ub-VS probe labelling ([6]; compound concentration: 25uM): -0.306
log2 ratio of Biotin-Ahx-Ub-VS probe labelling ([6]; compound concentration: 50uM): -0.368
log2 ratio of Biotin-Ahx-Ub-VS probe labelling ([6]; compound concentration: 100uM): -0.762
log2 ratio of Biotin-Ahx-Ub-VS probe labelling ([6]; compound concentration: 200uM): -1.34 (active)
log2 ratio of Biotin-Ahx-Ub-VS probe labelling ([7]; compound concentration: 0.78uM): -0.169
log2 ratio of Biotin-Ahx-Ub-VS probe labelling ([7]; compound concentration: 1.56uM): -0.0659
log2 ratio of Biotin-Ahx-Ub-VS probe labelling ([7]; compound concentration: 3.13uM): -0.0706
log2 ratio of Biotin-Ahx-Ub-VS probe labelling ([7]; compound concentration: 6.25uM): -0.137
log2 ratio of Biotin-Ahx-Ub-VS probe labelling ([7]; compound concentration: 12.5uM): -0.178
log2 ratio of Biotin-Ahx-Ub-VS probe labelling ([7]; compound concentration: 25uM): -0.163
log2 ratio of Biotin-Ahx-Ub-VS probe labelling ([7]; compound concentration: 50uM): -0.418
log2 ratio of Biotin-Ahx-Ub-VS probe labelling ([7]; compound concentration: 100uM): -0.683
log2 ratio of Biotin-Ahx-Ub-VS probe labelling ([7]; compound concentration: 200uM): -1.54 (active)
log2 ratio of Biotin-Ahx-Ub-VS probe labelling ([8]; compound concentration: 0.78uM): -0.119
log2 ratio of Biotin-Ahx-Ub-VS probe labelling ([8]; compound concentration: 1.56uM): -0.0453
log2 ratio of Biotin-Ahx-Ub-VS probe labelling ([8]; compound concentration: 3.13uM): -0.0819
log2 ratio of Biotin-Ahx-Ub-VS probe labelling ([8]; compound concentration: 6.25uM): 0.12
log2 ratio of Biotin-Ahx-Ub-VS probe labelling ([8]; compound concentration: 12.5uM): -0.18
log2 ratio of Biotin-Ahx-Ub-VS probe labelling ([8]; compound concentration: 25uM): -0.239
log2 ratio of Biotin-Ahx-Ub-VS probe labelling ([8]; compound concentration: 50uM): -0.305
log2 ratio of Biotin-Ahx-Ub-VS probe labelling ([8]; compound concentration: 100uM): -0.756
log2 ratio of Biotin-Ahx-Ub-VS probe labelling ([8]; compound concentration: 200uM): -1.39 (active)
log2 ratio of Biotin-Ahx-Ub-VS probe labelling ([9]; compound concentration: 50uM): -0.0732
log2 ratio of Biotin-Ahx-Ub-VS probe labelling ([9]; compound concentration: 200uM): -0.717
log2 ratio of Biotin-Ahx-Ub-VS probe labelling ([10]; compound concentration: 50uM): -0.385
log2 ratio of Biotin-Ahx-Ub-VS probe labelling ([10]; compound concentration: 200uM): -0.766

USP12 (UniProt O75317)
Sequence of UniProt O75317 (O75317 whole entry): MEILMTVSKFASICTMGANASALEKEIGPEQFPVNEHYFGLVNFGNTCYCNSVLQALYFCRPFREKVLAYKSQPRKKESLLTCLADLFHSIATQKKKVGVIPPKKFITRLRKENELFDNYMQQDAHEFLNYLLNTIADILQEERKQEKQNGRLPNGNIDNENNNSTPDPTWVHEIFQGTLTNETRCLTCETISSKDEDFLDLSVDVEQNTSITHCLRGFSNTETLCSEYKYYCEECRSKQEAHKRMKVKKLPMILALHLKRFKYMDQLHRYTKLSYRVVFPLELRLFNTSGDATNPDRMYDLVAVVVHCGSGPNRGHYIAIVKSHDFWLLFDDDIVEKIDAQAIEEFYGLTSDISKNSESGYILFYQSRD
log2 ratio of Biotin-Ahx-Ub-VS probe labelling ([1]; compound concentration: 50uM): -0.336
log2 ratio of Biotin-Ahx-Ub-VS probe labelling ([1]; compound concentration: 200uM): -0.364
log2 ratio of Biotin-Ahx-Ub-VS probe labelling ([2]; compound concentration: 50uM): -0.67
log2 ratio of Biotin-Ahx-Ub-VS probe labelling ([2]; compound concentration: 200uM): -0.285
log2 ratio of Biotin-Ahx-Ub-VS probe labelling ([3]; compound concentration: 50uM): -0.414
log2 ratio of Biotin-Ahx-Ub-VS probe labelling ([3]; compound concentration: 200uM): 0.0587
log2 ratio of Biotin-Ahx-Ub-VS probe labelling ([4]; compound concentration: 50uM): 0.232
log2 ratio of Biotin-Ahx-Ub-VS probe labelling ([4]; compound concentration: 200uM): 0.133
log2 ratio of Biotin-Ahx-Ub-VS probe labelling ([5]; compound concentration: 50uM): -0.0656
log2 ratio of Biotin-Ahx-Ub-VS probe labelling ([5]; compound concentration: 200uM): -0.128
log2 ratio of Biotin-Ahx-Ub-VS probe labelling ([6]; compound concentration: 0.78uM): -0.261
log2 ratio of Biotin-Ahx-Ub-VS probe labelling ([6]; compound concentration: 1.56uM): -0.455
log2 ratio of Biotin-Ahx-Ub-VS probe labelling ([6]; compound concentration: 3.13uM): -0.802
log2 ratio of Biotin-Ahx-Ub-VS probe labelling ([6]; compound concentration: 6.25uM): -0.549
log2 ratio of Biotin-Ahx-Ub-VS probe labelling ([6]; compound concentration: 12.5uM): -0.298
log2 ratio of Biotin-Ahx-Ub-VS probe labelling ([6]; compound concentration: 25uM): -0.852
log2 ratio of Biotin-Ahx-Ub-VS probe labelling ([6]; compound concentration: 50uM): -0.524
log2 ratio of Biotin-Ahx-Ub-VS probe labelling ([6]; compound concentration: 100uM): -0.285
log2 ratio of Biotin-Ahx-Ub-VS probe labelling ([6]; compound concentration: 200uM): -0.69
log2 ratio of Biotin-Ahx-Ub-VS probe labelling ([7]; compound concentration: 0.78uM): -0.131
log2 ratio of Biotin-Ahx-Ub-VS probe labelling ([7]; compound concentration: 1.56uM): 0.0424
log2 ratio of Biotin-Ahx-Ub-VS probe labelling ([7]; compound concentration: 3.13uM): 0.272
log2 ratio of Biotin-Ahx-Ub-VS probe labelling ([7]; compound concentration: 6.25uM): 0.0447
log2 ratio of Biotin-Ahx-Ub-VS probe labelling ([7]; compound concentration: 12.5uM): -0.0347
log2 ratio of Biotin-Ahx-Ub-VS probe labelling ([7]; compound concentration: 25uM): -0.263
log2 ratio of Biotin-Ahx-Ub-VS probe labelling ([7]; compound concentration: 50uM): -0.715
log2 ratio of Biotin-Ahx-Ub-VS probe labelling ([7]; compound concentration: 100uM): -0.0609
log2 ratio of Biotin-Ahx-Ub-VS probe labelling ([7]; compound concentration: 200uM): -0.175
log2 ratio of Biotin-Ahx-Ub-VS probe labelling ([8]; compound concentration: 0.78uM): -0.247
log2 ratio of Biotin-Ahx-Ub-VS probe labelling ([8]; compound concentration: 1.56uM): -0.665
log2 ratio of Biotin-Ahx-Ub-VS probe labelling ([8]; compound concentration: 3.13uM): 0.0603
log2 ratio of Biotin-Ahx-Ub-VS probe labelling ([8]; compound concentration: 6.25uM): 0.103
log2 ratio of Biotin-Ahx-Ub-VS probe labelling ([8]; compound concentration: 12.5uM): -0.0251
log2 ratio of Biotin-Ahx-Ub-VS probe labelling ([8]; compound concentration: 25uM): -0.184
log2 ratio of Biotin-Ahx-Ub-VS probe labelling ([8]; compound concentration: 50uM): -0.474
log2 ratio of Biotin-Ahx-Ub-VS probe labelling ([8]; compound concentration: 100uM): -0.242
log2 ratio of Biotin-Ahx-Ub-VS probe labelling ([8]; compound concentration: 200uM): -0.748
log2 ratio of Biotin-Ahx-Ub-VS probe labelling ([9]; compound concentration: 50uM): -0.0261
log2 ratio of Biotin-Ahx-Ub-VS probe labelling ([9]; compound concentration: 200uM): -0.904
log2 ratio of Biotin-Ahx-Ub-VS probe labelling ([10]; compound concentration: 50uM): -0.303
log2 ratio of Biotin-Ahx-Ub-VS probe labelling ([10]; compound concentration: 200uM): -0.368

From the supplement of paper PMC11732987, “Enantioselective OTUD7B fragment discovery through chemoproteomics screening and high-throughput optimisation” (Communications Chemistry, 2025)
